# According to PubChem BioAssay:
# Active and inactive are the calls of the source.
# Assay: plasmodial surface anion channel blockers, osmotic lysis – cell-based, P. falciparum Indochina, OD700, 2 h, primary screen (AID 1155);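 note: lysis reports solute entry through the parasite surface anion channel PSAC; channel blockers reduce lysis of infected cells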
# Conditions: P. falciparum Indochina infected erythrocytes, higher = more signal, called active from +8 up or from −8 down
row,Compound,z-score
1,CCOC(=O)NN=C1C[C@@H](O)[C@@H](O)[C@@H]2[C@@H]3C(=O)N(Cc4ccc5c(c4)OCO5)C(=O)[C@@H]3CC[C@H]12,0.756 (inactive)
2,O=C(NN=C1C[C@@H](O)[C@@H](O)[C@@H]2[C@@H]3C(=O)N(C[C@@H]4CCCO4)C(=O)[C@@H]3CC[C@H]12)OCc1ccccc1,0.278 (inactive)
3,CC(C)CON=C1C[C@@H](O)[C@@H](O)[C@@H]2[C@@H]3C(=O)N(c4ccc(F)cc4F)C(=O)[C@@H]3CC[C@H]12,-0.996 (inactive)
4,C[C@@H](c1ccccc1)N1C(=O)[C@H]2[C@H]3[C@H](O)[C@H](O)CC(=NO[C@@H]4O[C@H](CO)[C@@H](O)[C@H](O)[C@H]4O)[C@@H]3CC[C@H]2C1=O,-0.076 (inactive)
5,CCOC(=O)[C@H](CC(C)C)NC(=O)CCC1CC(OC(=O)NCc2ccc3c(c2)OCO3)CC2(CCCC(COC(=O)NCC3CCCCC3)O2)O1 (stereo partly drawn),0.0043 (inactive)
6,O=C1[C@H]2[C@H]3[C@H](O)[C@H](O)CC(=NOC[C@@H](O)COCc4ccco4)[C@H]3CC[C@H]2C(=O)N1C[C@@H]1CCCO1,0.276 (inactive)
7,CCOC(=O)NN=C1C[C@@H](O)[C@@H](O)[C@@H]2[C@@H]3C(=O)N([C@@H](C)c4ccccc4)C(=O)[C@@H]3CC[C@@H]12,0.0095 (inactive)
8,CC(CCN1CCCc2nc(C)c(C)cc21)=NOC(C)CN1CCCCc2nc(C)c(C)cc21 (stereo not drawn),0.193 (inactive)
9,CO[C@H]1COC(=O)[C@H](C)NC(=O)CC=C[C@@H](C)[C@H](OC)COC(=O)[C@@H](OCc2ccccc2)C=C[C@@H]1C,0.101 (inactive)
10,COC(=O)[C@H](C)NC(=O)CCC1CC(OC(=O)NCCc2ccc(F)cc2)CC2(CCCC(COC(=O)NCc3cccc(C(F)(F)F)c3)O2)O1 (stereo partly drawn),0.445 (inactive)
11,CCOC(=O)CCN1C(=O)[C@H]2[C@H]3[C@H](O)[C@H](O)CC(=NOCC(C)C)[C@H]3CC[C@H]2C1=O,-0.153 (inactive)
12,CCOC(=O)NN=C1C[C@@H](O)[C@@H](O)[C@@H]2[C@@H]3C(=O)N([C@@H](C)c4ccccc4)C(=O)[C@@H]3CC[C@H]12,0.452 (inactive)
13,COc1ccc(O[C@H]2C=C[C@@H](c3ccccc3)O[C@@H]2CON=C(C)CCN2CCc3nc(-c4ccccc4)c(-c4ccccc4)cc3C2)cc1,1.25 (inactive)
14,C#CCCCON=C1C[C@@H](O)[C@@H](O)[C@@H]2[C@@H]3C(=O)N(c4ccc(F)cc4F)C(=O)[C@@H]3CC[C@@H]12,0.719 (inactive)
15,Cc1ccc(S(=O)(=O)N[C@H]2COC(=O)CC=C[C@@H](C)COC(=O)CC=C[C@@H]2C)cc1,-0.162 (inactive)
16,CC(C)CON=C1C[C@@H](O)[C@@H](O)[C@@H]2[C@@H]3C(=O)N(C[C@@H]4CCCO4)C(=O)[C@@H]3CC[C@@H]12,-0.379 (inactive)
17,Cc1ccc(S(=O)(=O)OC[C@H]2CN3[C@H](c4ccc(Br)cc4)[C@@H](C)CC[C@H]3C(=O)O2)cc1,0.57 (inactive)

# Assay: changes in parasitized red cell lysis, either direction – P. falciparum Indochina, OD700, 3 h, PSAC antagonist project, primary screen (AID 1156)
# Conditions: P. falciparum-infected erythrocytes, osmotic lysis, higher = more signal, called active from +8 up or from −8 down
row,Compound,z-score
1,Cc1cc2c(nc1C)CCCCN2CC(C)ON=C[C@@H](C)[C@H](OCc1ccccc1)C(C)C (stereo partly drawn),0.472 (inactive)
2,CO[C@@H]1C=CCC(=O)N2CCC[C@H]2C(=O)OC[C@@H](C)C(=O)OC[C@H]1C,0.335 (inactive)
3,CO[C@@H]1C=CCC(=O)N[C@@H](C)C(=O)OC[C@@H](OC)[C@H](C)CCCC(=O)OC[C@H]1C,-0.683 (inactive)
4,COc1ccc(COC(=O)NN=C2C[C@@H](O)[C@@H](O)[C@@H]3[C@@H]4C(=O)N(c5ccc(F)cc5F)C(=O)[C@@H]4CC[C@H]23)cc1,2.52 (inactive)
5,CC(C)[C@@H](OCc1ccccc1)[C@H](C)C=NOC[C@@H](O)COCc1ccco1,-0.302 (inactive)
6,O=C1[C@H]2[C@H]3[C@H](O)[C@H](O)CC(=NOCc4ccccc4)[C@@H]3CC[C@H]2C(=O)N1C[C@@H]1CCCO1,-0.335 (inactive)
7,CC(C)=CCCC(C)=CCON=C1C[C@@H](O)[C@@H](O)[C@@H]2[C@@H]3C(=O)N(C(C)(C)C)C(=O)[C@@H]3CC[C@H]12,-0.921 (inactive)
8,CCOC(=O)[C@H](Cc1ccccc1)NC(=O)CCC1CC(OC(=O)NCCc2ccc(F)cc2)CC2(CCCC(COC(=O)NCCc3ccccc3OC)O2)O1 (stereo partly drawn),-0.106 (inactive)
9,COc1ccc(COC(=O)NN=C2C[C@@H](O)[C@@H](O)[C@@H]3[C@@H]4C(=O)N(C5CCCCC5)C(=O)[C@@H]4CC[C@H]23)cc1,0.103 (inactive)
10,CC(C)=CCCC(C)=CCON=C1C[C@@H](O)[C@@H](O)[C@@H]2[C@@H]3C(=O)N(C4CCCCC4)C(=O)[C@@H]3CC[C@@H]12,-0.25 (inactive)
11,COC(=O)[C@@H]1CC[C@H](C)[C@@H](c2ccc(C)cc2)N1C(=O)c1ccc(C=NO[C@@H]2O[C@H](COC(C)=O)[C@@H](OC(C)=O)[C@H](OC(C)=O)[C@H]2OC(C)=O)cc1,0.819 (inactive)
12,COc1cccc([C@H]2Oc3ccc(OC)cc3C(=NOC[C@@H](O)[C@H]3O[C@@H]4OC(C)(C)O[C@@H]4[C@H]3O)[C@@H]2O)c1,-0.128 (inactive)
13,O=C1[C@H]2[C@H]3[C@H](O)[C@H](O)CC(=NO[C@@H]4O[C@H](CO)[C@@H](O)[C@H](O)[C@H]4O)[C@H]3CC[C@H]2C(=O)N1c1cccc(Oc2ccccc2)c1,0.253 (inactive)
14,CCN1C(=O)[C@H]2[C@H]3[C@H](O)[C@H](O)CC(=NOCC(C)C)[C@@H]3CC[C@H]2C1=O,0.456 (inactive)
15,CC(C)C[C@H](NC(=O)CCC1CC(OC(=O)NCc2cccc3ccccc23)CC2(CCCC(COC(=O)NCc3ccccc3)O2)O1)C(=O)NCC(c1ccccc1)c1ccccc1 (stereo partly drawn),-1.22 (inactive)
16,COC(=O)CC=C[C@@H](C)[C@@H](C=NOC[C@H]1O[C@H](c2ccccc2)C=C[C@@H]1Oc1ccc(OC)cc1)NS(=O)(=O)c1ccc(C)cc1,0.949 (inactive)
17,C#CCCCON=C1C[C@@H](O)[C@@H](O)[C@@H]2[C@@H]3C(=O)N(c4ccc(F)cc4F)C(=O)[C@@H]3CC[C@H]12,1.13 (inactive)
18,CO[C@H]1COC(=O)[C@@H](Cc2ccccc2)NC(=O)[C@@H](C)COC(=O)CCC[C@@H]1C,-0.155 (inactive)

row,Compound,z-score
1,COc1cccc([C@H]2Oc3ccc(OC)cc3C(=NO[C@@H](C)c3cn([C@H](CO)Cc4ccccc4)nn3)[C@@H]2O)c1,1.19 (inactive)
2,CCOC(=O)NN=C1C[C@@H](O)[C@@H](O)[C@@H]2[C@@H]3C(=O)N(Cc4ccc5c(c4)OCO5)C(=O)[C@@H]3CC[C@H]12,0.41 (inactive)
3,O=C(NN=C1C[C@@H](O)[C@@H](O)[C@@H]2[C@@H]3C(=O)N(C[C@@H]4CCCO4)C(=O)[C@@H]3CC[C@H]12)OCc1ccccc1,0.284 (inactive)
4,CC(C)CON=C1C[C@@H](O)[C@@H](O)[C@@H]2[C@@H]3C(=O)N(c4ccc(F)cc4F)C(=O)[C@@H]3CC[C@H]12,0.12 (inactive)
5,C[C@@H](c1ccccc1)N1C(=O)[C@H]2[C@H]3[C@H](O)[C@H](O)CC(=NO[C@@H]4O[C@H](CO)[C@@H](O)[C@H](O)[C@H]4O)[C@@H]3CC[C@H]2C1=O,-0.698 (inactive)
6,CCOC(=O)[C@H](CC(C)C)NC(=O)CCC1CC(OC(=O)NCc2ccc3c(c2)OCO3)CC2(CCCC(COC(=O)NCC3CCCCC3)O2)O1 (stereo partly drawn),-0.116 (inactive)
7,O=C1[C@H]2[C@H]3[C@H](O)[C@H](O)CC(=NOC[C@@H](O)COCc4ccco4)[C@H]3CC[C@H]2C(=O)N1C[C@@H]1CCCO1,-0.425 (inactive)
8,CCOC(=O)NN=C1C[C@@H](O)[C@@H](O)[C@@H]2[C@@H]3C(=O)N([C@@H](C)c4ccccc4)C(=O)[C@@H]3CC[C@@H]12,-0.611 (inactive)
9,CC(CCN1CCCc2nc(C)c(C)cc21)=NOC(C)CN1CCCCc2nc(C)c(C)cc21 (stereo not drawn),0.564 (inactive)
10,CO[C@H]1COC(=O)[C@H](C)NC(=O)CC=C[C@@H](C)[C@H](OC)COC(=O)[C@@H](OCc2ccccc2)C=C[C@@H]1C,0.912 (inactive)
11,COC(=O)[C@H](C)NC(=O)CCC1CC(OC(=O)NCCc2ccc(F)cc2)CC2(CCCC(COC(=O)NCc3cccc(C(F)(F)F)c3)O2)O1 (stereo partly drawn),-0.45 (inactive)
12,CCOC(=O)CCN1C(=O)[C@H]2[C@H]3[C@H](O)[C@H](O)CC(=NOCC(C)C)[C@H]3CC[C@H]2C1=O,0.298 (inactive)
13,CCOC(=O)NN=C1C[C@@H](O)[C@@H](O)[C@@H]2[C@@H]3C(=O)N([C@@H](C)c4ccccc4)C(=O)[C@@H]3CC[C@H]12,-0.011 (inactive)
14,COc1ccc(O[C@H]2C=C[C@@H](c3ccccc3)O[C@@H]2CON=C(C)CCN2CCc3nc(-c4ccccc4)c(-c4ccccc4)cc3C2)cc1,0.855 (inactive)
15,C#CCCCON=C1C[C@@H](O)[C@@H](O)[C@@H]2[C@@H]3C(=O)N(c4ccc(F)cc4F)C(=O)[C@@H]3CC[C@@H]12,0.642 (inactive)
16,Cc1ccc(S(=O)(=O)N[C@H]2COC(=O)CC=C[C@@H](C)COC(=O)CC=C[C@@H]2C)cc1,-0.424 (inactive)
17,CC(C)CON=C1C[C@@H](O)[C@@H](O)[C@@H]2[C@@H]3C(=O)N(C[C@@H]4CCCO4)C(=O)[C@@H]3CC[C@@H]12,-0.611 (inactive)
18,Cc1ccc(S(=O)(=O)OC[C@H]2CN3[C@H](c4ccc(Br)cc4)[C@@H](C)CC[C@H]3C(=O)O2)cc1,0.896 (inactive)
